Results taken from PubChem BioAssay AID485317 (Broad Institute, 2010).
Out of some 290,000 compounds screened, about 11,000 (3.8%) were called active. What follows is part of a selection rich in actives, with near analogues and random picks from the rest. Values without a mark were called inactive.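 The calls were made as follows: active = mean replicate inhibition above about 79%, with every replicate also reaching it (limit read from the data); inconclusive = only one of the two criteria met; inactive = mean below limit and not every replicate reaching it.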

These compounds were tested against FAD-linked sulfhydryl oxidase ALR (Homo sapiens) (UniProt P55789) (assay: ALR-catalysed DTT oxidation blockers – biochemical, H2O2 detection, HRP-luminol luminescence, single point, primary screen (AID 485317)). Settings: purified ALR, hits give high values, concentration not given here.
FAD-linked sulfhydryl oxidase ALR (Homo sapiens), sequence (P55789 whole entry, looked up): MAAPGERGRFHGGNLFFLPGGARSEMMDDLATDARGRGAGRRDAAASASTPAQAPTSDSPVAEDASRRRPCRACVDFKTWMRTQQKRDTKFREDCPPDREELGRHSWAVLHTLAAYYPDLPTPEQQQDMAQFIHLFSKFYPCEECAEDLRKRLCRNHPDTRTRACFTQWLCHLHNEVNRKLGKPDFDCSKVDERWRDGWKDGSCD

Compound	inhibition
CN(CC(=O)NC1CCCC1)S(=O)(=O)c1cnc[nH]1	-4.3%
Cc1cc(OC(C)C(=O)Nc2ccc(S(=O)(=O)Nc3onc(C)c3C)cc2)cc(C)c1Cl (centres undefined)	97.6% (active)
CCOc1ncccc1C(=O)OCC(=O)N1c2ccccc2CC1C (centres undefined)	2.2%
CC(C)c1ccc(/C=C/C(=O)NCCCN2CCOCC2)cc1	3.5%
O=C(OCc1nc2ccccc2[nH]1)C1CCCCC1	0.03%
COc1ccc(N2CCN(C(=O)CNC(=O)c3ccc(C(C)(C)C)cc3)CC2)cc1	-2.48%
COc1cc(OC)cc(-c2cc3ccc(F)cc3cn2)c1	0.168%
NS(=O)(=O)c1ccc(NC(=O)COC(=O)C2(c3ccc(F)cc3)CCCC2)cc1	-14.8%
CN(C)C(=O)COC(=O)c1cccc(S(=O)(=O)N2CC3(C)CC2CC(C)(C)C3)c1 (centres undefined)	-0.802%
Oc1c(C=Nc2cccc3nsnc23)ccc2ccccc12	25.2%
CC1(C)O[C@@H]2CC3C4C[C@H](F)C5=CC(=O)C=CC5(C)C4C(O)CC3(C)[C@]2(C(=O)CO)O1 (some centres undefined)	-6.73%
NC(=O)c1ccccc1NC(=O)c1ccccc1F	0.399%
O=C(Nc1cccc(F)c1)c1cc(-c2ccco2)nc2ccccc12	5.76%
CCN(CC(=O)Nc1c(F)cccc1F)C(=O)c1ccc(Sc2nncn2C)c([N+](=O)[O-])c1	-9.3%
O=C(C1CCC(=O)N(C2CC2)C1)N1CCN(c2ccc(Cl)cc2)CC1 (centres undefined)	96.7% (active)
C=C(C)CNC(=S)/N=c1\scc(C)n1CC	18%
Cc1nonc1C(=O)N/N=C/c1ccc(O)cc1	99.2% (active)
O=C(Nc1cccc(-c2nc3ccccc3[nH]2)c1)c1ccc(C(=O)Nc2cccc(-c3nc4ccccc4[nH]3)c2)cc1	-5.21%
O=C(/C=C/c1cccc([N+](=O)[O-])c1)NCCSCc1ccco1	98.5% (active)
O=C(O)C(c1ccccc1)N1C(=O)/C(=C\c2ccc(-c3cccc(Cl)c3)o2)SC1=S (centres undefined)	98.2% (active)
O=C(c1ccc(N2CCOCC2)c([N+](=O)[O-])c1)N1CCN(c2ccccc2F)CC1	0.595%
CCCOC(=O)Nc1sc2c(c1C(=O)OCC)CCC2	46.6%
COc1ccc(-c2cnc(SCCNC(=O)c3ccc4c(c3)OCO4)[nH]2)cc1	14.2%

Compound	inhibition
NC(=O)c1c(NC(=O)CSc2nnc(-c3ccco3)n2N)sc2c1CCCC2	9.78%
CCOc1ccc(S(=O)(=O)Nc2cccc(C(=O)NCC3(N4CCCCC4)CCCCC3)c2)cc1	-4.42%
O=C(CCc1[nH]c2ccccc2c1Sc1ccccc1)N(CCO)CCO	99% (active)
CC(C)CN(C(=O)COC(=O)c1ccc2ccccc2c1)c1c(N)n(Cc2ccccc2)c(=O)[nH]c1=O	1.44%
COC(=O)[C@@]12CCCN1[C@H](c1ccc(-c3ccc(F)cc3)c(OC)c1)[C@H]1C(=O)N(C)C(=O)[C@H]12	-0.553%
COc1ccc(-c2nnc(SCc3cccnc3)o2)cc1	-15%
O=C(Nc1ccc(NC(=O)c2ccc3c(c2)OCO3)cc1)c1cccc(Cl)c1	4%
COc1ccccc1N1CCN(/N=C/c2ccc(O)cc2O)CC1	1.54%
O=Cc1cn(Cc2ccccc2)nc1-c1cccnc1	-2.35%
COc1ccccc1CCNC(=O)C(=O)NCCC1CCCCN1S(=O)(=O)c1cccs1 (centres undefined)	-56.8%
C/C(=N\NC(=O)c1cccnc1)c1ccc(-c2ccccc2)cc1	-25.7%
O=C(O)c1ccccc1C(=O)Nc1nc(-c2ccccc2)cs1	-5.73%
COC(=O)c1ccc(CNC(=O)c2ccc(S(=O)(=O)N3CCCCCC3)cc2)cc1	-5.09%
Cc1ccc(S(=O)(=O)NC[C@H]2O[C@@H](n3cnc4c(N)ncnc43)[C@H](O)[C@@H]2O)s1	1.77%
CS(=O)(=O)c1ccc(C(=O)OCC(=O)NNC(=O)COc2ccc(Cl)cc2)cc1	-1.94%
N#Cc1nc(-c2cccc3ccccc23)oc1N	0.469%
O=C(O)c1cccc(S(=O)(=O)Nc2ccc(O)cc2Sc2nc3ccccc3s2)c1	98.9% (active)
CCCCNC(=O)CSc1nccn1Cc1ccccc1	11.9%
CC1(C)CC[C@@]2(C(=O)O)C(C1)C1=CCC3[C@@]4(C)CC[C@H](O)C(C)(C)C4CC[C@@]3(C)[C@]1(C)C[C@H]2O (some centres undefined)	-9.85%
CCC(C)c1ccccc1N1CC(C(=O)N2CCN(S(=O)(=O)c3ccc(F)cc3)CC2)CC1=O (centres undefined)	1.3%
CC(=O)c1c(C)[nH]c(C(=O)N2CCN(S(=O)(=O)c3ccc(F)c(F)c3)CC2)c1C	-0.525%
CCOc1ccccc1Nc1nnc(SCC(=O)NCC2CCCO2)s1 (centres undefined)	1.03%
O=C(c1cnccn1)N1CCN(S(=O)(=O)c2cccc(Cl)c2)CC1	-2.25%

Compound	inhibition
O=C(COC(=O)C1CCCO1)Nc1nc(-c2ccc(F)cc2)cs1 (centres undefined)	-4.39%
COc1ccc(/C=C2\SC(=O)N(CCC(=O)NCCCn3ccnc3)C2=O)cc1	-4.29%
O=C(Nc1ccc(N2CCOCC2)cc1)c1cccc(S(=O)(=O)N2CCOCC2)c1	13.1%
COc1ccc2nc3n(c(=O)c2c1)-c1ccc(Cl)cc1C(=O)NC3Cc1ccccc1 (centres undefined)	-0.323%
CCc1nnc(NS(=O)(=O)c2ccc(N=Cc3c(C)[nH]n(-c4ccc(C)cc4)c3=O)cc2)s1	63.1%
CCc1noc(C)c1C(=O)Nc1nc(-c2ccccc2)cs1	-1.08%
O=C(Nc1nsc(-c2ccccc2)n1)c1ccncc1	1.28%
COc1ccc(N2CCN(S(=O)(=O)c3cc4c5c(c3)C(C)C(=O)N5CCC4)CC2)cc1 (centres undefined)	22.9%
Cc1ccc(NC(=O)c2ccc(Cl)nc2)cc1S(=O)(=O)N1CCOCC1	-4.04%
S=c1[nH]nc2c3c4c(sc3ncn12)CCCC4	97.9% (active)
CCOCc1c(C(=O)N2CCN(Cc3ccc(Br)s3)CC2)oc2ccccc12	1.34%
Cn1ccnc1SCC(=O)Nc1ccc2c(c1)OCCO2	47.8%
O=C(C1CCCN(S(=O)(=O)c2ccccc2)C1)N1CCN(c2ccc(F)cc2)CC1 (centres undefined)	19.8%
C#CCOc1ccc(/C=C2/C(=O)NN(c3ccccc3)C2=O)cc1OC	66.4%
C=CCNC(=O)COc1coc(CN2CCN(Cc3ccccc3)CC2)cc1=O	-3.07%
Cc1cccc(N2CCN(c3ccc(NC(=O)/C=C\C(=O)O)cc3)CC2)c1	99% (active)
CCC(O)C1CCN(Cc2cn(-c3ccc(OC)cc3)nc2-c2cccc(F)c2)CC1 (centres undefined)	-36.1%
COc1ccc(NC(=O)/C(C#N)=C\c2cc(OC)c(OCc3ccc(C(=O)O)cc3)cc2Br)cc1	98% (active)
COc1ccc(OCC(=O)N2CCN(C(=O)c3cccs3)CC2)cc1	-3.05%
O=C(NNc1cc(Cl)cc(Cl)c1)c1c(F)cccc1Cl	3.41%
O=C(/C=C/Sc1ncn[nH]1)c1ccc(Cl)cc1	98.6% (active)
COc1cccc(NC(=O)CCc2nnc3ccc(N4CCC(C)CC4)nn23)c1	-1.49%
CCCCn1c(N)c(N(CCOC)C(=O)c2cccc(OCc3ccccc3)c2)c(=O)[nH]c1=O	-0.129%

Compound	inhibition
O=S(=O)(NCC1CN(S(=O)(=O)c2ccc3c(c2)OCCO3)C1)c1c(F)cccc1F	-2.88%
COc1ccc(-c2nnc(SC(=O)N3c4ccccc4Sc4ccccc43)o2)cc1	94.9% (active)
CCN(CC(=O)Nc1c(F)cccc1F)C(=O)C1CCC1	-1.96%
NCCN1CCN2C(=O)CN(C(=O)c3ccccc3)CC12 (centres undefined)	1.22%
O=C(COC(=O)COc1ccccc1F)Nc1cccc(S(=O)(=O)N2CCCCC2)c1	-10.2%
CN(Cc1ccc(F)cc1)C(=O)CN1C(=O)c2ccccc2S1(=O)=O	1.6%
CNS(=O)(=O)c1cccc(C(=O)OCCCC(=O)c2ccccc2)c1	1.28%
O=C(Nc1sc2c(c1C(=O)O)CCC2)c1ccccc1F	98.3% (active)
O=C(Cn1cnc2c(nnn2-c2ccccc2)c1=O)N1CCC(Cc2ccccc2)CC1	-5.43%
CC(=O)Nc1cccc(NC(=O)CSc2nccn2Cc2ccc(F)cc2)c1	98.1% (active)
CC(=O)N1CC(=O)N(CC(=O)Nc2ccc(Br)cc2)C1=S	99.4% (active)
COC(=O)c1cccc(C(=O)N2CCC(CCC(=O)NCc3ccc(F)cc3)CC2)c1	-3.28%
O=C1NN(c2ccccc2)C(=O)/C1=C/c1ccc(-c2cccc(C(=O)O)c2)o1	98.7% (active)
O=C(COc1ccccc1Cl)N1N=C(c2cccs2)CC1c1ccco1 (centres undefined)	12.6%
Cc1ccsc1-c1nc(CSCC(=O)NCCN2CCCC2)c(C)o1	97.8% (active)
COCCCn1c(CCC(=O)O)ccc1-c1ccc(F)cc1	22.3%
CN(NS(=O)(=O)c1cccs1)c1ncc(C(F)(F)F)cc1Cl	-1.63%
O=C(CSc1nnnn1-c1ccc2c(c1)CCC2)Nc1ccc2c(c1)OCCO2	-26.1%
CSc1ncccc1C(=O)NCC(c1ccco1)N1CCCCC1 (centres undefined)	-3.83%
Cc1ccc(CS(=O)Cc2ccc(C(=O)N3CCOCC3)o2)cc1 (centres undefined)	-2.5%
